Screening data: PubChem, National Center for Advancing Translational Sciences (NCATS)
IMPase inh: qHTS Assay for Identifying the Cell-Membrane Permeable IMPase Inhibitors; CHO-M1 cells, IP1 accumulation, HTRF TR-FRET ratio; inhibition (IP1 accumulation), % at 46.1 µM; 120,000 tested, under 10 active; AID 901, 2007; active = well fitted curve in the direction sought with a large enough effect in the signal ratio, not every such curve was filed as active; inconclusive = small, poorly fitted or top-dose-only effect, or a change in a side signal; inactive = no such curve, though single readings can be large or run the other way; the % refers to the signal ratio;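 also: cells stimulated with carbachol in lithium chloride buffer; plate controls were DMSO basal wells for no effect and reference inhibitor wells for full effect; higher means more IMPase inhibition seen as more IP1 and lower FRET ratio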
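CHO-M1, 2000 cells/well, cultured 16–30 h; cpd up to 46 uM; carbachol (50 uM solution, stimulation buffer w/ 50 mM LiCl, pH 7.4), 30 min 37C; IP-One TR-FRET, 10 min RT; Ex 320/Em 665, 620; Hill-fit AC50.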
IMPase Li inh: qHTS Assay for Identifying the Cell-Membrane Permeable IMPase Inhibitors: Potentiation with Lithium. CHO-M1 cells, IP1 TR-FRET (IP-One), carbachol + lithium. Potency, µM (series often up to 59.4 µM), without a hit: at the top dose activity, negative = IMPase inhibition, hits mostly inhibitors. 0.35% of 210,000 active. AID 1457, 2008;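 also: IP1 builds up when IMPase is blocked and the TR-FRET signal falls; potency is read from the fitted curve at half-maximal effect; plate controls were basal vehicle for no effect and high inhibitor control for full effect; nearly all actives have a fitted effect of over 50% in size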
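Lithium-sensitised IP1 accumulation assay; M1-expressing CHO cells treated 30 min at 37C with compound. Competitive antibody detection by time-resolved FRET followed a 10 min room-temperature lysis step.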
HPGD inh: qHTS Assay for Inhibitors of HPGD (15-Hydroxyprostaglandin Dehydrogenase) | 15-hydroxyprostaglandin dehydrogenase [NAD(+)] (Homo sapiens), P15428 | purified HPGD, NADH fluorescence kinetic, PGE2 substrate | Potency, µM, inactives show top-dose activity change, negative = inhibition, usual class: inhibitors | 4.3% of 150,000 active; active = well fitted inhibition curve with a large enough effect, not every such curve was filed as active; inconclusive = small, poorly fitted or top-dose-only effect, or another doubt; inactive = no such curve, though single readings can be large or run the other way; also: potency is read from the fitted curve at half-maximal effect
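20 nM HPGD preincubated 15 min at room temperature with compound in 50 mM Tris-HCl pH 8, 0.01% Tween 20. Started with 1 mM NAD+ and 30 uM prostaglandin E2; NADH fluorescence (360/450 nm) read 5 times over 30-s intervals, last minus first.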
ALDH1A1 inh: qHTS Assay for Inhibitors of Aldehyde Dehydrogenase 1 (ALDH1A1); Purified ALDH1A1, NADH fluorescence, propionaldehyde substrate; Potency, µM (series often up to 75.3 µM), inactives show top-dose activity, negative = inhibition, actives largely listed as inhibitors; 7.3% of 220,000 active; active = well fitted inhibition curve with a large enough effect, not every such curve was filed as active; inconclusive = small, poorly fitted or top-dose-only effect, or another doubt; inactive = no such curve, though single readings can be large or run the other way;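 also: potency is read from the fitted curve at half-maximal effect; plate controls were no enzyme wells and a reference inhibitor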
ALOX12 inhib: qHTS Assay for Inhibitors of 12-hLO (12-human lipoxygenase). Polyunsaturated fatty acid lipoxygenase ALOX12 (Homo sapiens), P18054. Potency, µM (highest dose often 57.1 µM), inactives show top-dose activity change, negative = inhibition, usual class: inhibitors. 0.12% of 150,000 active. purified 12-hLO, xylenol orange hydroperoxide absorbance; also: potency is read from the fitted curve at half-maximal effect; nearly all actives have a fitted effect of over 55% in size
Target sequence (P18054 whole entry, looked up): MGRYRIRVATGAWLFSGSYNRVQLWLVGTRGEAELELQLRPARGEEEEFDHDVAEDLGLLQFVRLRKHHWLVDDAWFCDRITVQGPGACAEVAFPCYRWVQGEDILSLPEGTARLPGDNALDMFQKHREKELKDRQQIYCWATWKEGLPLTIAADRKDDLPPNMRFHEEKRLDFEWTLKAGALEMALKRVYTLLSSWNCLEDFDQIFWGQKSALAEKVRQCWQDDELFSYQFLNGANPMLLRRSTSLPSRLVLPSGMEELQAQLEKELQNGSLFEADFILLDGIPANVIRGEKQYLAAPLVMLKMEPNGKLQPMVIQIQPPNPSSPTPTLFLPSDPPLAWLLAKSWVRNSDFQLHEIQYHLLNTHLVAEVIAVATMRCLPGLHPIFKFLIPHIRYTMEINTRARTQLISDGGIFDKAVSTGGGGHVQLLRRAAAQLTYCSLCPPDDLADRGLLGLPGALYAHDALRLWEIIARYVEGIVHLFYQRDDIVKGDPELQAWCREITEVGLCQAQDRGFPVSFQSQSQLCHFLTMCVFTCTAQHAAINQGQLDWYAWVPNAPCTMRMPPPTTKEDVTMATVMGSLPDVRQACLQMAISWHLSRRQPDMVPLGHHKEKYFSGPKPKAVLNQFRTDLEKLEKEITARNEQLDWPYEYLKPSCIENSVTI
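Xylenol orange chromogenic assay: hydroperoxide from 12hLO oxidises Fe(II), giving red-shifted Fe(III)-XO absorbance. Conditions: 150 nM enzyme, 40 uM arachidonic acid, 25 mM Hepes pH 7.0, 0.01% Triton X-100, 30 min, room temperature.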
PNC inhibitor: High Content Assay for Compounds that inhibit the Assembly of the Perinucleolar Compartment. 3.1% of 140,000 active. activity change (PNC), negative = inhibition, % at 10 µM. PC3M PTB-GFP, PNC prevalence imaging, 16 h; active compounds read low. AID 2417, 2010;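 active = readout at or below -70, meaning at least 70% loss of cells showing the perinucleolar compartment, a nuclear body marking cancer cells; inconclusive = readout between -30 and a set limit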;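 also: plate controls were DMSO wells for no effect and camptothecin positive control wells for full effect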
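Compounds are pinned in duplicate onto adhered PC3M cells stably expressing GFP-tagged PTB and incubated 16 h at 37 C. Cells are then fixed, nuclei stained with Hoechst, and PNC-positive cells counted.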
* = called active by the depositor; ? = inconclusive; nt = no result given; [ ] = dose if it differs, or a comment. An excerpt weighted towards active compounds, which were near 11% of everything screened. Unless noted, calls follow the shape of the dose curve; as a rule, active = well fitted curve in the direction sought with a large enough effect; inconclusive = small, poorly fitted or top-dose-only effect, or another doubt; inactive = no such curve, though single readings can be large; an effect the other way counts as inactive or inconclusive. Unless noted, % is scaled to controls: 0 for no effect and ±100 for the full control effect.

SMILES | IMPase inh | IMPase Li inh | HPGD inh | ALDH1A1 inh | ALOX12 inhib | PNC inhibitor
Cc1csc(NC(=O)c2ccc(C)c([N+](=O)[O-])c2)n1 | nt | -7% | 28µM* | ? | -7% | -17
CN1CCN(c2ccnc(-c3ccc(N(C)C)cc3)n2)CC1 | nt | -10% | nt | ? | nt | nt
CC1CN(c2ccc(Oc3ccccc3)cc2)c2nc3c(c(=O)[nH]c(=O)n3C)n2C1 (stereo unspecified) | 2 | 12%[38.3 µM] | 35µM* | -5% | -1% | 40
Cc1ccc(NC(=O)c2cc(N3C(=O)C=CC3=O)ccc2N2CCOCC2)cc1 | nt | 24% | nt | 0.35µM* | nt | nt
COCCN1C(=O)c2ccc(C(=O)O)cc2C1=O | -1 | 13%[38.3 µM] | -20% | ? | 2% | 20
Cc1oc(-c2ccccc2Cl)nc1CSCC(=O)NC1CCCC1 | -3 | 25%[38.3 µM] | -23% | 14µM* | 0% | 26
CCOC(=O)/C(=C\c1cccc(O)c1)c1nc2sc(C)c(C)c2c(=O)[nH]1 | nt | 14% | 7.9µM* | 7.9µM* | -13% | ?
Cc1ccc(OCc2nnc(NC(=O)c3ccco3)s2)cc1 | -5 | 22%[38.3 µM] | -9% | 2% | -2% | ?
CCOC(=O)c1c(NC(=S)Nc2ccccc2)sc(C)c1C | 1 | ? | 22µM* | 25µM* | -1% | ?
Cc1noc(C)c1COc1ccc(C(=O)OCC(=O)NC2CCCCC2C)cc1 (stereo unspecified) | -2 | nt | nt | ? | -3% | 36
Cc1nn(C)c(C)c1CNC(=O)/C=C/c1ccccc1F | nt | 5% | -18% | -9% | -2% | -113*
COc1ccccc1-c1nnc(NC(=O)OCC(C)C)s1 | -14 | 11µM* | -6% | ? | -4% | -20
COCCNc1nc(-c2cc(C)n(CCc3ccc(OC)cc3)c2C)cs1 | nt | 9% | nt | 10µM* | nt | nt
CC(C)C(N)C(=O)NC(Cc1c[nH]c2ccccc12)C(=O)O (stereo unspecified) | nt | 7% | -2% | -2% | -4% | nt
COC(=O)CCc1sc(NC2CCCCC2)nc1-c1ccc(OC)cc1 | nt | 3% | 22µM* | ? | -9% | -8
O=C(O)CCC/C=C\C[C@H]1C(=O)C[C@@H](O)[C@@H]1/C=C/[C@@H](O)CCc1ccccc1 | nt | -8% | -7% | 3% | -3% | nt
COc1ccc(CNC(=O)C/C(C)=N/NC(=O)COc2ccc(C)cc2Br)cc1 | nt | 11% | nt | 10µM* | nt | nt
O=C(c1cnccn1)N1CCC[C@@]2(CCN(c3cccc(-c4ccccc4)c3)C2)C1 | nt | 14% | -12% | -9% | ? | nt
COC(=O)/C(=N/Nc1ccccc1C)Sc1nnc(C(O)c2ccccc2)n1-c1ccccc1 (stereo unspecified) | nt | -19% | 32µM* | -5% | -3% | -7
CN(C)C(=S)Nc1nc2ccccc2s1 | nt | 0% | nt | 7.9µM* | nt | nt
Cc1nc(NCCc2ccc(F)cc2)c(C#N)c(C)c1[N+](=O)[O-] | -7 | 13% | -9% | ? | 0% | -23
Cn1c(=O)[nH]c(=O)c2c1nc(Br)n2CCCSc1nc2ccccc2o1 | 7 | -3%[38.3 µM] | 22µM* | ? | -2% | -9
CCN(CC(=O)NCc1cccs1)c1ccc(S(=O)(=O)N2CCOCC2)cn1 | -4 | -9%[38.3 µM] | -11% | ? | -3% | 15
C/C(=N\Nc1nc2ccccc2s1)c1cccs1 | nt | -4% | 14µM* | 5% | 13µM* | -5
CCCCCCCCCCCC(CC1OC(=O)C1CCCCCC)OC(=O)C(CC(C)C)NC=O (stereo unspecified) | nt | 4% | -12% | -2% | 0% | nt
SMILES | IMPase inh | IMPase Li inh | HPGD inh | ALDH1A1 inh | ALOX12 inhib | PNC inhibitor
Cc1cc(CNC(=O)[C@H](C)[C@@H]2C[C@@]2(C)[C@@H](NC(=O)OCc2ccccc2)c2ccccc2)nn1C | nt | 24% | -16% | ? | -2% | 41
Cc1ccc(OCC(=O)NCCC2=CCCCC2)cc1 | nt | 11% | -20% | ? | -3% | -30
O=c1cc(-c2ccccc2)[nH]c2cc(Cl)ccc12 | nt | -4% | -8% | -10% | 0%[0.00818 µM] | -119*
CCN1CC2CCCC3(C1)C(=O)NC1(CCCCC1)N=C23 (stereo unspecified) | -3 | 28%[38.3 µM] | -10% | 32µM* | 1% | 35
Cc1sc(NC(=O)CSc2nnc(CCNC(=O)c3cccs3)n2C)nc1-c1ccccc1 | 17 | 9% | -2% | 11% | -1% | 22
O=C(Nc1ccc2c(c1)C(=O)N(c1ccccc1)C2=O)C1CCCO1 (stereo unspecified) | 7 | -4% | -10% | 14µM* | 9% | -20
CCCCOc1cccc(NC(=O)CSc2nnc(C)s2)c1 | -6 | nt | nt | nt | nt | nt
C(=Nc1ccc(Nc2ccccc2)cc1)c1ccc2ccccc2c1 | 16 | 22% | -23% | ? | ? | -83*
CCCS(=O)(=O)c1nc(S(=O)(=O)c2ccc(C)cc2)c(N2CCc3ccccc3C2)s1 | 1 | 13% | -17% | 1.4µM* | 0% | ?
CC(C)(C)C(=O)Nc1ccccc1C(=O)NCc1ccco1 | -1 | -3%[38.3 µM] | -29% | ? | -6% | -138*
CCOc1ccc(NC2=C(OC)C(=O)c3ccccc3C2=O)cc1 | nt | 46% | 20µM* | 3.2µM* | -15% | 9
CCOC(=O)N/N=C1/C[C@@H](O)[C@@H](O)[C@@H]2[C@H]3C(=O)N(c4ccc(F)cc4F)C(=O)[C@@H]3CC[C@H]12 | nt | nt | nt | 13%[13.5 µM] | nt | nt
Cc1ccc(C)c(C(=N)c2ccccc2Cc2ccccc2)c1 | nt | 0% | 2% | 8%[13.5 µM] | -7%[11.4 µM] | nt
C=C(C)C1Cc2c(ccc(C(=O)O)c2O)O1 (stereo unspecified) | nt | 0% | 0% | -8% | -2% | nt
COc1cc(C(=O)Nc2sc3c(c2C(N)=O)CCC(C)C3)cc(OC)c1OC (stereo unspecified) | -1 | nt | nt | nt | nt | nt
CN(C)c1ccc(NC(=O)/C=C/c2ccccc2Cl)cc1 | 2 | 6% | -11% | ? | 1% | 22
CC(C)(C)Cc1nnc(NS(=O)(=O)c2ccc(F)cc2)s1 | 8 | 0%[38.3 µM] | ? | ? | -4% | -82*
O=C(CCCCCn1c(=O)[nH]c2ccsc2c1=O)N1CCN(C2CCCCC2)CC1 | 3 | 49%[38.3 µM] | -25% | ? | 1% | 33
O=c1c(-c2cccs2)nc2cnc(N3CCOCC3)nc2n1CCc1ccccc1 | nt | -13% | nt | ? | nt | nt
